About 79,000 compounds went through this panel and 15% of them were active in at least one assay; those are over-represented in the sample as a whole. A number with no mark means an inactive call. Calls of active or inactive are those of the source. Cut-off read from the data, not from the text of the source: active = growth inhibition above about 70%; inactive = the rest.

Experiment [1] can be described thus: NCI Yeast Anticancer Drug Screen. Data for the rad50 strain (AID 155).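 Note: 0% = growth of vehicle-only cultures of the same strain.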 The conditions noted are these: S. cerevisiae rad50 strain growth inhibition, stronger effect = higher value. In outline: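 Readout: growth inhibition relative to vehicle-treated cultures. Compound exposure was carried out in a genetically defined yeast strain deficient in DNA damage repair.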
Experiment [2] can be described thus: NCI Yeast Anticancer Drug Screen. Data for the mec2-1 strain (AID 157). The conditions noted are these: S. cerevisiae mec2-1 strain, stronger effect = higher value. The essentials: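 Mutant yeast (mec2-1) grown with compound; growth inhibition relative to vehicle control reported.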
Experiment [3] in a line: NCI Yeast Anticancer Drug Screen. Data for the sgs1 mgt1 strain (AID 161).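 Note: 0% = growth of cultures given vehicle only.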 The conditions noted are these: S. cerevisiae sgs1 mgt1 strain, stronger effect = higher value. In outline: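 Compounds are added to genetically altered yeast, and growth is compared with cultures given vehicle alone to give percent inhibition.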
The nature of experiment [4]: NCI Yeast Anticancer Drug Screen. Data for the cln2 rad14 strain (AID 165).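 Note: 0% = growth equal to vehicle treated cultures.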 Particulars: S. cerevisiae cln2 rad14 strain, stronger effect = higher value. In outline:
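Readout is yeast growth inhibition versus vehicle-treated controls, using a strain with cln2 and rad14 alterations exposed to compound.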

A short description of experiment [5]: NCI Yeast Anticancer Drug Screen. Data for the bub3 strain (AID 167). Particulars: S. cerevisiae bub3 mutant strain, stronger effect = higher value. In outline: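 Readout: yeast growth inhibition, expressed relative to vehicle-only wells. The test organism is a mutant strain from a panel with lesions in DNA repair or checkpoint genes.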
The nature of experiment [6]: NCI Yeast Anticancer Drug Screen. Data for the mlh1 rad18 strain (AID 175). The conditions noted are these: S. cerevisiae mlh1 rad18 strain growth inhibition, stronger effect = higher value. The essentials: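 Genetically defined yeast (DNA repair-deficient) exposed to compounds; growth inhibition determined relative to vehicle.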
Where [7] appears, read: at 5.0 µM (retest, dose inferred, filed as 0.5).
Where [8] appears, read: at 50.0 µM (retest, dose inferred, filed as 5.0).

For the molecule `O=C(Nc1ccccc1)c1cccc2ccccc12`, the growth inhibition in experiment [1] (setting [7]) is 2%; in experiment [1] (setting [8]), -8%; in experiment [1] (at 50.0 µM), 67.7%; in experiment [2] (setting [7]) it was 4%; in experiment [2] (setting [8]) it was -1%; in experiment [2] (at 50.0 µM), 48%. Moreover, the growth inhibition in experiment [3] (setting [7]) was 6%; in experiment [3] (setting [8]), -4%; in experiment [3] (at 50.0 µM) it was 55.1%; in experiment [4] (setting [7]) it was 1%; in experiment [4] (setting [8]) it was -6%; in experiment [4] (at 50.0 µM), 24.1%. In addition, the growth inhibition in experiment [5] (setting [7]) is -18%; in experiment [5] (setting [8]), 0%; in experiment [5] (at 50.0 µM), 51%; in experiment [6] (setting [7]), -15%; in experiment [6] (setting [8]), 7%; in experiment [6] (at 50.0 µM), 70.8% (active).

Turning to `COc1ccc(-c2c(-c3ccccc3)c(C)nc3nc(SC)nc(SC)c23)cc1OC`, the growth inhibition in experiment [1] (setting [7]) was 24%; in experiment [1] (setting [8]), 95% (active); in experiment [1] (at 50.0 µM) it was 95% (active); in experiment [2] (setting [7]), 0%; in experiment [2] (setting [8]), 96% (active); in experiment [2] (at 50.0 µM), 95% (active). For the same molecule, the growth inhibition in experiment [3] (setting [7]) was 12%; in experiment [3] (setting [8]), 97% (active); in experiment [3] (at 50.0 µM), 94.2% (active); in experiment [4] (setting [7]) it was -2%; in experiment [4] (setting [8]), 92% (active); in experiment [4] (at 50.0 µM), 94.7% (active). The growth inhibition is -20% in experiment [5] (setting [7]); 94% (active) in experiment [5] (setting [8]); 94.6% (active) in experiment [5] (at 50.0 µM); 2% in experiment [6] (setting [7]); 96% (active) in experiment [6] (setting [8]); 94.6% (active) in experiment [6] (at 50.0 µM).

Regarding `O=C(O)Cc1cccc2cc3c(ccc4ccccc43)cc12`, the growth inhibition is 15% in experiment [1] (setting [7]); 34% in experiment [1] (setting [8]); 47.7% in experiment [1] (at 50.0 µM); 8% in experiment [2] (setting [7]); 32% in experiment [2] (setting [8]); 91% (active) in experiment [2] (at 50.0 µM). Further, the growth inhibition was 11% in experiment [3] (setting [7]); 47% in experiment [3] (setting [8]); 10.1% in experiment [3] (at 50.0 µM); -2% in experiment [4] (setting [7]); 44% in experiment [4] (setting [8]); 96.6% (active) in experiment [4] (at 50.0 µM). Besides, the growth inhibition in experiment [5] (setting [7]) is 2%; in experiment [5] (setting [8]), 42%; in experiment [5] (at 50.0 µM), 93.3% (active); in experiment [6] (setting [7]), 8%; in experiment [6] (setting [8]), 44%; in experiment [6] (at 50.0 µM), 96.7% (active).

Regarding `Nc1cn(C2OC(CC(c3ccccc3)(c3ccccc3)c3ccccc3)C(O)C2O)c(=O)[nH]c1=O` (stereo not given), the growth inhibition in experiment [1] (setting [7]) is 99% (active); in experiment [1] (setting [8]), 99% (active); in experiment [1] (at 50.0 µM), 39%; in experiment [2] (setting [7]), 97% (active); in experiment [2] (setting [8]), 97% (active); in experiment [2] (at 50.0 µM) it was 34.9%. The growth inhibition in experiment [3] (setting [7]) was 99% (active); in experiment [3] (setting [8]) it was 99% (active); in experiment [3] (at 50.0 µM), 42.1%; in experiment [4] (setting [7]), 96% (active); in experiment [4] (setting [8]), 96% (active); in experiment [4] (at 50.0 µM), 37.5%. Moreover, the growth inhibition in experiment [5] (setting [7]) is 66%; in experiment [5] (setting [8]) it was 66%; in experiment [5] (at 50.0 µM), 46.5%; in experiment [6] (setting [7]) it was 97% (active); in experiment [6] (setting [8]) it was 97% (active); in experiment [6] (at 50.0 µM) it was 34.6%.

Take `O=c1cc(CSc2ccc(Cl)cc2)occ1O`: the growth inhibition in experiment [1] (setting [7]) is 3%; in experiment [1] (setting [8]), 32%; in experiment [1] (at 50.0 µM) it was 44.5%; in experiment [2] (setting [7]), -2%; in experiment [2] (setting [8]), 17%; in experiment [2] (at 50.0 µM), 13.4%. Also, the growth inhibition in experiment [3] (setting [7]) is 3%; in experiment [3] (setting [8]), 72% (active); in experiment [3] (at 50.0 µM) it was 87.2% (active); in experiment [4] (setting [7]), 7%; in experiment [4] (setting [8]), 18%; in experiment [4] (at 50.0 µM), 13.2%. Besides, the growth inhibition in experiment [5] (setting [7]) was -3%; in experiment [5] (setting [8]), 4%; in experiment [5] (at 50.0 µM), 11.9%; in experiment [6] (setting [7]) it was 2%; in experiment [6] (setting [8]) it was 51%; in experiment [6] (at 50.0 µM), 55%.

For `COC1=CC(=O)C(O)=C/C1=C\C=C\c1ccccc1`, the growth inhibition in experiment [1] (setting [7]) is 67%; in experiment [1] (setting [8]), 97% (active); in experiment [1] (at 50.0 µM), 95% (active); in experiment [2] (setting [7]) it was 59%; in experiment [2] (setting [8]), 99% (active); in experiment [2] (at 50.0 µM), 97% (active). Besides, the growth inhibition in experiment [3] (setting [7]) is 84% (active); in experiment [3] (setting [8]), 99% (active); in experiment [3] (at 50.0 µM), 97% (active); in experiment [4] (setting [7]) it was 50%; in experiment [4] (setting [8]), 99% (active); in experiment [4] (at 50.0 µM), 95.3% (active). Further, the growth inhibition is 36% in experiment [5] (setting [7]); 98% (active) in experiment [5] (setting [8]); 96.6% (active) in experiment [5] (at 50.0 µM); 83% (active) in experiment [6] (setting [7]); 99% (active) in experiment [6] (setting [8]); 96.8% (active) in experiment [6] (at 50.0 µM).

For `CN(C)C(=S)/N=c1\ss/c(=N\C(=S)N(C)C)n1Cc1ccco1`, the growth inhibition is -2% in experiment [1] (setting [7]); 2% in experiment [1] (setting [8]); 12.2% in experiment [1] (at 50.0 µM); -2% in experiment [2] (setting [7]); 0% in experiment [2] (setting [8]); -10.7% in experiment [2] (at 50.0 µM). Further, the growth inhibition in experiment [3] (setting [7]) was -2%; in experiment [3] (setting [8]), 4%; in experiment [3] (at 50.0 µM) it was -2.7%; in experiment [4] (setting [7]), -4%; in experiment [4] (setting [8]), 3%; in experiment [4] (at 50.0 µM), 9.1%. Also, the growth inhibition in experiment [5] (setting [7]) is 0%; in experiment [5] (setting [8]), -1%; in experiment [5] (at 50.0 µM), -3.05%; in experiment [6] (setting [7]), -1%; in experiment [6] (setting [8]), 2%; in experiment [6] (at 50.0 µM), -3.15%.

Turning to `COc1ccc(C2=C/C(=C3\C(=O)Oc4ccccc4C3=O)SS2)cc1`, the growth inhibition in experiment [1] (setting [7]) is 0%; in experiment [1] (setting [8]), 32%; in experiment [1] (at 50.0 µM) it was -5.95%; in experiment [2] (setting [7]) it was -2%; in experiment [2] (setting [8]), 7%; in experiment [2] (at 50.0 µM), -1.6%. For the same molecule, the growth inhibition in experiment [3] (setting [7]) is 2%; in experiment [3] (setting [8]), 50%; in experiment [3] (at 50.0 µM), -3.75%; in experiment [4] (setting [7]), 1%; in experiment [4] (setting [8]), 36%; in experiment [4] (at 50.0 µM), 38.5%. For the same molecule, the growth inhibition was 3% in experiment [5] (setting [7]); 24% in experiment [5] (setting [8]); -3.75% in experiment [5] (at 50.0 µM); -2% in experiment [6] (setting [7]); 32% in experiment [6] (setting [8]); 1.2% in experiment [6] (at 50.0 µM).

For the molecule `Cc1cccc(NC(=O)c2cc3cc(N=Nc4ccccc4Cl)ccc3oc2=O)c1`, the growth inhibition in experiment [1] (setting [7]) is 6%; in experiment [1] (setting [8]), 6%; in experiment [1] (at 50.0 µM), 78.5% (active); in experiment [2] (setting [7]), -2%; in experiment [2] (setting [8]) it was -2%; in experiment [2] (at 50.0 µM), 70% (active). For the same molecule, the growth inhibition in experiment [3] (setting [7]) was 22%; in experiment [3] (setting [8]) it was 22%; in experiment [3] (at 50.0 µM) it was 75.4% (active); in experiment [4] (setting [7]) it was 3%; in experiment [4] (setting [8]) it was 3%; in experiment [4] (at 50.0 µM), 35%. Besides, the growth inhibition in experiment [5] (setting [7]) was 6%; in experiment [5] (setting [8]), 6%; in experiment [5] (at 50.0 µM), 78.3% (active); in experiment [6] (setting [7]) it was 7%; in experiment [6] (setting [8]), 7%; in experiment [6] (at 50.0 µM) it was 70.7% (active).

For the molecule `CS(=O)(=O)OCCN(CCOS(C)(=O)=O)c1ccc(C=Nc2ccc(-c3cnc(-c4ccc(Cl)cc4)s3)cc2)c(Cl)c1`, the growth inhibition in experiment [1] (setting [7]) was 1%; in experiment [1] (setting [8]), 84% (active); in experiment [1] (at 50.0 µM), 90% (active); in experiment [2] (setting [7]), -3%; in experiment [2] (setting [8]) it was 91% (active); in experiment [2] (at 50.0 µM), 95% (active). Besides, the growth inhibition was 3% in experiment [3] (setting [7]); 90% (active) in experiment [3] (setting [8]); 93.8% (active) in experiment [3] (at 50.0 µM); -6% in experiment [4] (setting [7]); 90% (active) in experiment [4] (setting [8]); 90.5% (active) in experiment [4] (at 50.0 µM). Moreover, the growth inhibition in experiment [5] (setting [7]) is 3%; in experiment [5] (setting [8]), 92% (active); in experiment [5] (at 50.0 µM), 92.3% (active); in experiment [6] (setting [7]) it was 0%; in experiment [6] (setting [8]) it was 89% (active); in experiment [6] (at 50.0 µM) it was 92.3% (active).

Source of the values: PubChem BioAssay (NCI).
